# According to paper PMC7862700, “An all-to-all approach to the identification of sequence-specific readers for epigenetic DNA modifications on cytosine”:
# Experiments:
# Assay in all cases: DAPPL (digital affinity profiling via proximity ligation, sequencing); 10 mM Tris-HCl pH 7.5, 50 mM NaCl, 1 mM DTT, 4% glycerol, room temperature, 30 min; GST-TFs on glutathione beads, 16-mer random dsDNA library, 0.1% formaldehyde crosslink after washing; high values mean tight binding
# Details in all cases: protein: recombinant; tags: N-terminal GST; dsDNA, one strand shown
# [1] = biological target: T1, GABPA (Homo sapiens, UniProt Q06546 1-454)
# T1 sequence: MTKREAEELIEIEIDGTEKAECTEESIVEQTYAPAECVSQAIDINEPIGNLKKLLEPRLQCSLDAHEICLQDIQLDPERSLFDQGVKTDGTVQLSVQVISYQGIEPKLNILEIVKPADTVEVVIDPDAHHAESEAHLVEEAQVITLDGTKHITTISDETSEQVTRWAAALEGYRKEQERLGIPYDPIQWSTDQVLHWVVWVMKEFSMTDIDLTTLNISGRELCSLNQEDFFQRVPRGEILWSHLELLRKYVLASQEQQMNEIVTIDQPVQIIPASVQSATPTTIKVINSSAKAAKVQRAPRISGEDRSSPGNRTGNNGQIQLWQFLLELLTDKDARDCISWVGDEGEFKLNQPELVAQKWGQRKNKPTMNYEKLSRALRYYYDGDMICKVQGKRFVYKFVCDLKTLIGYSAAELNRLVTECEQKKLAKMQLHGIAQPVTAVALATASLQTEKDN
# Outline: (§1)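 GST fusions of human transcription factors were expressed in yeast and captured with glutathione beads. Once given DNA barcodes and pooled alongside a tag-only sample, they were incubated for 30 min at room temperature with 200 nmole of a random double-stranded 16-mer DNA library in Tris/NaCl/DTT/glycerol buffer, then washed, crosslinked (0.1% formaldehyde), proximity-ligated, PCR-amplified and sequenced on an Illumina NextSeq500. The binding signal of each hexamer is its read frequency for a factor divided by its frequency for the tag-only sample.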
# [2] = biological target: ELF1 (Homo sapiens, UniProt P32519 1-619)
# Chain of ELF1 (P32519 whole entry): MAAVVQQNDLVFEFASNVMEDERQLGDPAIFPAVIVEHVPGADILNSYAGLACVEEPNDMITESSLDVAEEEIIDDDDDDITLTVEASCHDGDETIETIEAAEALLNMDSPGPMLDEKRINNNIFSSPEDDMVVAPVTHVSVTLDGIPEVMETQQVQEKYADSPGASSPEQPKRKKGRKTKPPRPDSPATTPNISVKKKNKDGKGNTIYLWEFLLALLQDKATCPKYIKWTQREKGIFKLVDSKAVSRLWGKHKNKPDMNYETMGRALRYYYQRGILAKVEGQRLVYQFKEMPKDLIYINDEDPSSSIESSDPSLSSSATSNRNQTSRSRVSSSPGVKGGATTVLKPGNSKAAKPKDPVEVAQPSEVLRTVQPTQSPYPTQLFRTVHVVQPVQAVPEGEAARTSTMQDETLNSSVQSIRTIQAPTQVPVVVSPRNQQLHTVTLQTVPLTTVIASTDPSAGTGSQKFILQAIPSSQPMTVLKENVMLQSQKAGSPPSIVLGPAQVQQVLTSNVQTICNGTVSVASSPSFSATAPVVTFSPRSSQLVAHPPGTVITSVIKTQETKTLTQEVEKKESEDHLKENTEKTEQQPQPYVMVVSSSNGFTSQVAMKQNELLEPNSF
# Outline: as §1
# [3] = biological target: T2, EHF (Homo sapiens, UniProt Q9NZC4 1-300)
# T2 sequence: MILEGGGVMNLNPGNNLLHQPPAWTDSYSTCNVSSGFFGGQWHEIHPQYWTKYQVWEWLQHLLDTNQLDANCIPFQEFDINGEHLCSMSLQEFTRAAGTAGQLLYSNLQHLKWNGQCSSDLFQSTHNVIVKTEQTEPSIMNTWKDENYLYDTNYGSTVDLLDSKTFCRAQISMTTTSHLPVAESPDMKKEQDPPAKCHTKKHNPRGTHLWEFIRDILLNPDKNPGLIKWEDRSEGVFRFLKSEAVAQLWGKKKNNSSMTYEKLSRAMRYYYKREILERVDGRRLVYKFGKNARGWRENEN
# Outline: as §1
# [4] = biological target: T3, ELK3 (Homo sapiens, UniProt P41970 1-407)
# T3 sequence: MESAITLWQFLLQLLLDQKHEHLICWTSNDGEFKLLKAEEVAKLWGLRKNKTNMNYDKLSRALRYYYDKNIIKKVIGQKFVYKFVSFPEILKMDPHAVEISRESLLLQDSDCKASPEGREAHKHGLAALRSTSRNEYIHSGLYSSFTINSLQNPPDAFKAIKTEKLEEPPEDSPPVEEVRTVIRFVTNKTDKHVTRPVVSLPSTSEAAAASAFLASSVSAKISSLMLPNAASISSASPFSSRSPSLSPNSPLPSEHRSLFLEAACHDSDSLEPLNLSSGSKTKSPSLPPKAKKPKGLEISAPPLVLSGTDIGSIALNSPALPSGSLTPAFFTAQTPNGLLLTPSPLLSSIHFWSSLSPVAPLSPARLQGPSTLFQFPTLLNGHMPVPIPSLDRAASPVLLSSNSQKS
# Outline: as §1
# [5] = biological target: T4, FEV (Homo sapiens, UniProt Q99581 1-238)
# T4 sequence: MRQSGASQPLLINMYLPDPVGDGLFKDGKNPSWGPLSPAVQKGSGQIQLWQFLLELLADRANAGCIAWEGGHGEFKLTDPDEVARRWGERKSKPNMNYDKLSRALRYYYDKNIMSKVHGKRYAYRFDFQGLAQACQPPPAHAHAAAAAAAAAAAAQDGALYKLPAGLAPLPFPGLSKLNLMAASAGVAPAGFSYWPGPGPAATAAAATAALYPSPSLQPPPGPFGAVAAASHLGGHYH
# Outline: as §1
# [6] = biological target: ETV5 (Homo sapiens, UniProt P41161 1-510)
# Chain of ETV5 (P41161 whole entry): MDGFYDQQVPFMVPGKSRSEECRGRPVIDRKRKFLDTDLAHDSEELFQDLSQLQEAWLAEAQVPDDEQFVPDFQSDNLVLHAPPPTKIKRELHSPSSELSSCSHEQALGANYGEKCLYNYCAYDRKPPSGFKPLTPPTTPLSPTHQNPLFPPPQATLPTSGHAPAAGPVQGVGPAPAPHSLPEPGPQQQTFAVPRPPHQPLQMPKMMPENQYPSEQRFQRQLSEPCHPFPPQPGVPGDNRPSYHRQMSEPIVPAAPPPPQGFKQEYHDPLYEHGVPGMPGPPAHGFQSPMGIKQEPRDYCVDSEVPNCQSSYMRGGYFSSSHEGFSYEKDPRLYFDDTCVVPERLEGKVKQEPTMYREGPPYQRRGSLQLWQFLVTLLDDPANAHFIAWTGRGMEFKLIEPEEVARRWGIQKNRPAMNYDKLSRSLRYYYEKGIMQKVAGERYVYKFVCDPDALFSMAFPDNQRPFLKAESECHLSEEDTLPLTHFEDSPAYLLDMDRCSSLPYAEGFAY
# Outline: as §1
# [7] = biological target: T5, ELK4 (Homo sapiens, UniProt P28324-2 1-405)
# T5 sequence: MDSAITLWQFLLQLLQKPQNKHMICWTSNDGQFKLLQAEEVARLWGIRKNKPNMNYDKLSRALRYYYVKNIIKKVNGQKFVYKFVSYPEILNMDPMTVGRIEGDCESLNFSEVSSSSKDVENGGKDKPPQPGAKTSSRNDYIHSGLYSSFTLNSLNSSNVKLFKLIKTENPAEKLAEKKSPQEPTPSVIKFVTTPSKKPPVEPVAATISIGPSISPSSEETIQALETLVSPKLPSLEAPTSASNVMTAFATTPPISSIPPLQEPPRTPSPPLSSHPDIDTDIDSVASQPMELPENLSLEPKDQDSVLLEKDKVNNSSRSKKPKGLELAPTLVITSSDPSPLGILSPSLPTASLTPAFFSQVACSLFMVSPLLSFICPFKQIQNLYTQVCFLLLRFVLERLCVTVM
# Outline: as §1
# [8] = biological target: ETV1 (Homo sapiens, UniProt P50549 1-477)
# Chain of ETV1 (P50549 whole entry): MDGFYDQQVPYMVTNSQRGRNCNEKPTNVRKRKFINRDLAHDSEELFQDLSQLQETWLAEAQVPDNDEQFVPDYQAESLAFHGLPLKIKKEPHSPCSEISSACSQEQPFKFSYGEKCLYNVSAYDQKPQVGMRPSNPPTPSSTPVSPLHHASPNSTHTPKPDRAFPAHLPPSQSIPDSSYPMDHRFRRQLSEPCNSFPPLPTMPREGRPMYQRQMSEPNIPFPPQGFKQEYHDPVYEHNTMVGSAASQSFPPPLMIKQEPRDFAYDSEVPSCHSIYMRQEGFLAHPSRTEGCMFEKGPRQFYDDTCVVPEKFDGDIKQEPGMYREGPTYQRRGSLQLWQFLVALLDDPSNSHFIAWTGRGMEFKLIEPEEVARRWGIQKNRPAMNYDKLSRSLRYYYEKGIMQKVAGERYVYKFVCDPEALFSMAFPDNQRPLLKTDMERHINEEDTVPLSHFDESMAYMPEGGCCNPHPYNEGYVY
# Outline: as §1
# [9] = biological target: T6, SPDEF (Homo sapiens, UniProt O95238 1-335)
# T6 sequence: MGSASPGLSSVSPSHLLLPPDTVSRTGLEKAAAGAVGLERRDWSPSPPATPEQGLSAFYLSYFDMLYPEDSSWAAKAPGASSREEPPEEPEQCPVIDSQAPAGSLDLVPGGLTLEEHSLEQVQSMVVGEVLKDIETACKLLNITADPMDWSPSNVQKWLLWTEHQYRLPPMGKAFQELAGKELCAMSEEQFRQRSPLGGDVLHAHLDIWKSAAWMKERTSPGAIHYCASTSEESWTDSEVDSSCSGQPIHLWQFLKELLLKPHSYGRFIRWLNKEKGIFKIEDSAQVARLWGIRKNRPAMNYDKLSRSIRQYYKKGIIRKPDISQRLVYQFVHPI
# Outline: as §1
# [10] = biological target: T7, ETV7 (Homo sapiens, UniProt Q9Y603 1-341)
# T7 sequence: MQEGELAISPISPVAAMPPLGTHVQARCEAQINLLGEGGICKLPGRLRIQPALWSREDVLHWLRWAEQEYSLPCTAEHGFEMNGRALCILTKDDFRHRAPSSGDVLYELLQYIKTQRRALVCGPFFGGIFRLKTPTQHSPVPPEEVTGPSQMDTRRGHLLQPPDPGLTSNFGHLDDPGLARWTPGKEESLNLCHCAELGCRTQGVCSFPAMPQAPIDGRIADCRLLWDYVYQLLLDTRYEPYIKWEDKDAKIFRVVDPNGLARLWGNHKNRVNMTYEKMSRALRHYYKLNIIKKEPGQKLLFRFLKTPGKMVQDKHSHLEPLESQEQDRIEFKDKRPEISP
# Outline: as §1
# [11] = biological target: ETV6 (Homo sapiens, UniProt P41212 1-452)
# Chain of ETV6 (P41212 whole entry): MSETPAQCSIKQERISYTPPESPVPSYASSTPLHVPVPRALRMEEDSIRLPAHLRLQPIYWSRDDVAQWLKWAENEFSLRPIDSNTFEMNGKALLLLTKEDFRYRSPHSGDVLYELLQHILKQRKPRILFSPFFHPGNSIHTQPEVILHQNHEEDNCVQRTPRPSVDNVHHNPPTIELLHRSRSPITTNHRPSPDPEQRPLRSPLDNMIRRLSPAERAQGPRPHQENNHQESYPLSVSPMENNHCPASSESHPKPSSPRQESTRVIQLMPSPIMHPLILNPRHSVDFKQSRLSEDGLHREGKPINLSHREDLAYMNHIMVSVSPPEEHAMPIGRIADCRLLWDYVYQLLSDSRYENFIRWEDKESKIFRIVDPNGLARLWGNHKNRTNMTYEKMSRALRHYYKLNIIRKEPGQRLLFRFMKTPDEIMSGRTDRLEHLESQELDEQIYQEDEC
# Outline: as §1
# [12] = biological target: T8, ELK1 (Homo sapiens, UniProt P19419 1-428)
# T8 sequence: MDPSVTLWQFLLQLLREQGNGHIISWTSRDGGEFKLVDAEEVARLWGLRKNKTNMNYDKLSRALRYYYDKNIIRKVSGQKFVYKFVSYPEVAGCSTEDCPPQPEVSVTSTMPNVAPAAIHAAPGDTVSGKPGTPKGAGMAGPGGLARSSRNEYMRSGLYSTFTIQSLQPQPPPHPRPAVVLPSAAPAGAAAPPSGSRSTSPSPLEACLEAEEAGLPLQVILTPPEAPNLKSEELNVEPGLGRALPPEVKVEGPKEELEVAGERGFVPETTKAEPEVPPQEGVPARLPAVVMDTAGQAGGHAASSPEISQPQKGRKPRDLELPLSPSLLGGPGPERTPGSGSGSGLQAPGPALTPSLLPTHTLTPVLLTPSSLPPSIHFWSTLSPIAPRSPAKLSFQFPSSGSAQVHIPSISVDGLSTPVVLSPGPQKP
# Outline: as §1
# [13] = biological target: SPIB (Homo sapiens, UniProt Q01892 1-262)
# Chain of SPIB (Q01892 whole entry): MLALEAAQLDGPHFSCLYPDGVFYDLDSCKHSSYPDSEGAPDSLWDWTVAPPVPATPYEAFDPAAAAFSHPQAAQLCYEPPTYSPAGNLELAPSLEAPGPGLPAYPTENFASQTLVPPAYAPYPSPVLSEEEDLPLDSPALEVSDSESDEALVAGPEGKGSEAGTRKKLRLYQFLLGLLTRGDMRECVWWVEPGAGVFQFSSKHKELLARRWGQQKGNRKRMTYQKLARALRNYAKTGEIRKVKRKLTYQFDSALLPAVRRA
# Outline: as §1
# [14] = biological target: ELF4 (Homo sapiens, UniProt Q99607 1-663)
# Chain of ELF4 (Q99607 whole entry): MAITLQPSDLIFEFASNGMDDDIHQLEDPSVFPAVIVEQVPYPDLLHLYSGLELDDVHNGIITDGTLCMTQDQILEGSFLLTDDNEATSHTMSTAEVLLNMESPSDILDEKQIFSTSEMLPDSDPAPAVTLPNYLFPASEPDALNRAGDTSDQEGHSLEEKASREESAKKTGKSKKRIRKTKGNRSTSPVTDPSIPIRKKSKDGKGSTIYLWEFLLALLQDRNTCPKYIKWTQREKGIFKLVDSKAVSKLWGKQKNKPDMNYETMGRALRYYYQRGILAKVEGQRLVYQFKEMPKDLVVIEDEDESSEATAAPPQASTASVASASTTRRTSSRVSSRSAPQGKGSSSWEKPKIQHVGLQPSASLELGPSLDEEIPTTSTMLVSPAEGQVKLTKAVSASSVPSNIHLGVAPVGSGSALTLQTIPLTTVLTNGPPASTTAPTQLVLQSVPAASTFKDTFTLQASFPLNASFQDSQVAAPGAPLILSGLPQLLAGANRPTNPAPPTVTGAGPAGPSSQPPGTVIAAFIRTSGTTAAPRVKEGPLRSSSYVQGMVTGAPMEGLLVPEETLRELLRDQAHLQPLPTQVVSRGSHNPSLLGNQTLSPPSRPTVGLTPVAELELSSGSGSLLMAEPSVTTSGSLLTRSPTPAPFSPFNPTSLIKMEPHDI
# Outline: as §1
# [15] = biological target: T9, ELF3 (Homo sapiens, UniProt P78545 1-371)
# T9 sequence: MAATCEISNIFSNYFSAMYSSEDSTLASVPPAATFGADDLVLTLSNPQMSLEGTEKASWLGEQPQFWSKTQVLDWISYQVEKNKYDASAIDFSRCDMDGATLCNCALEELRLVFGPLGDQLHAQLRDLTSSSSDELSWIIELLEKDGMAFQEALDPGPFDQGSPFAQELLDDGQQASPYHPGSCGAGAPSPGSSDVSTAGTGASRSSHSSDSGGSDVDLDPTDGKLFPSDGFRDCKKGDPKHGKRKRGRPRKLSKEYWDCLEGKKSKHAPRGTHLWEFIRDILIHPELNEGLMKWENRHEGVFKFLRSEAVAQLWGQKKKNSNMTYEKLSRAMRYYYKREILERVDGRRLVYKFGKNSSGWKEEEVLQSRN
# Outline: as §1
# [16] = biological target: T10, ERF (Homo sapiens, UniProt P50548 1-548)
# T10 sequence: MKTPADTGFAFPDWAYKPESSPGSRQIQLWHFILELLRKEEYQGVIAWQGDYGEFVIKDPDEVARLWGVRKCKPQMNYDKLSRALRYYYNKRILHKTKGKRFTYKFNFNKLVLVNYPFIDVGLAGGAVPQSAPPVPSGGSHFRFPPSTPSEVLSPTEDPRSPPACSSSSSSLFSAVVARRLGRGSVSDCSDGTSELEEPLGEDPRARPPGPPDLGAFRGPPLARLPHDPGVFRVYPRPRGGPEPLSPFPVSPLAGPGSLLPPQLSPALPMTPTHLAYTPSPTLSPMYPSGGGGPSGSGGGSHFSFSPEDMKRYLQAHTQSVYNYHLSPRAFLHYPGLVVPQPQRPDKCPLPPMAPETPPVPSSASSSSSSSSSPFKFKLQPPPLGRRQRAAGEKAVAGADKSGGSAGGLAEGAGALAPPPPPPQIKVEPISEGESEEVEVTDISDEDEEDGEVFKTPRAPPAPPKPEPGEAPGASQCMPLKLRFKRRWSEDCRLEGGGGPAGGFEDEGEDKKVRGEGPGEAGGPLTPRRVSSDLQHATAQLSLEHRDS
# Outline: as §1
# [17] = biological target: T11, ETS2 (Homo sapiens, UniProt P15036 1-469)
# T11 sequence: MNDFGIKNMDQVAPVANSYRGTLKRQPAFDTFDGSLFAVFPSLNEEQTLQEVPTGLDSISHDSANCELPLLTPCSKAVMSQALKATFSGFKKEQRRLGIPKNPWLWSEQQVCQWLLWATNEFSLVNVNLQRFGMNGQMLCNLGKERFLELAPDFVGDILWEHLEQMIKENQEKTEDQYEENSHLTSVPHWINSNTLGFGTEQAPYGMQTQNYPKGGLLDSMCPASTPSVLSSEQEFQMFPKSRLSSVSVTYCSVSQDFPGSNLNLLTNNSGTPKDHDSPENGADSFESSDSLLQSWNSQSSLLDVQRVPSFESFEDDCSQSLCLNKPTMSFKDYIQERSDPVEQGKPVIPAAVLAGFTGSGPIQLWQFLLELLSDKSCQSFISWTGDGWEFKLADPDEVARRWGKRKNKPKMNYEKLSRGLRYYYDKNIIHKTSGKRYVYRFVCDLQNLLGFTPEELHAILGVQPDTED
# Outline: as §1
# [18] = biological target: T12, ETV3 (Homo sapiens, UniProt P41162-2 1-143)
# T12 sequence: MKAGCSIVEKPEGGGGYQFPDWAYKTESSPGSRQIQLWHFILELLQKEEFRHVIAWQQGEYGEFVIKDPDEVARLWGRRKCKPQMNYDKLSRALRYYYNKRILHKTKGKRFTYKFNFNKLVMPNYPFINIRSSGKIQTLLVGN
# Outline: as §1
Sequence,binding signal [1],binding signal [2],binding signal [3],binding signal [4],binding signal [5],binding signal [6],binding signal [7],binding signal [8],binding signal [9],binding signal [10],binding signal [11],binding signal [12],binding signal [13],binding signal [14],binding signal [15],binding signal [16],binding signal [17],binding signal [18]
GGCTAA,"1.01 fold enrichment (6-mer frequency, TF over GST control)","1.04 fold enrichment (6-mer frequency, TF over GST control)","1.01 fold enrichment (6-mer frequency, TF over GST control)","1.02 fold enrichment (6-mer frequency, TF over GST control)","1.01 fold enrichment (6-mer frequency, TF over GST control)","1.01 fold enrichment (6-mer frequency, TF over GST control)","1.04 fold enrichment (6-mer frequency, TF over GST control)","1.03 fold enrichment (6-mer frequency, TF over GST control)","1 fold enrichment (6-mer frequency, TF over GST control)","1 fold enrichment (6-mer frequency, TF over GST control)","1.04 fold enrichment (6-mer frequency, TF over GST control)",–,–,–,–,–,–,–
AGCAAA,"1.06 fold enrichment (6-mer frequency, TF over GST control)","1.07 fold enrichment (6-mer frequency, TF over GST control)","1.03 fold enrichment (6-mer frequency, TF over GST control)","1.04 fold enrichment (6-mer frequency, TF over GST control)","1.02 fold enrichment (6-mer frequency, TF over GST control)","1.07 fold enrichment (6-mer frequency, TF over GST control)","1.05 fold enrichment (6-mer frequency, TF over GST control)","1.09 fold enrichment (6-mer frequency, TF over GST control)",–,–,"1.05 fold enrichment (6-mer frequency, TF over GST control)","1.04 fold enrichment (6-mer frequency, TF over GST control)","1.04 fold enrichment (6-mer frequency, TF over GST control)","1.05 fold enrichment (6-mer frequency, TF over GST control)","1.21 fold enrichment (6-mer frequency, TF over GST control)","1.05 fold enrichment (6-mer frequency, TF over GST control)","1.02 fold enrichment (6-mer frequency, TF over GST control)","1.06 fold enrichment (6-mer frequency, TF over GST control)"
